Test results taken from PubChem BioAssay (NCI).
This is part of a sample that, as a whole, favours compounds with a hit. Of some 83,000 tested, about 20% had one in any assay.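 The endpoint reported here, percent growth, reads 100 for growth as untreated, 0 for no net growth and -100 for all cells dead.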 A number with no mark means an inactive call. Active and inactive are the calls of the source. Rule for the calls: active = growth percent below 10; inactive = the rest.

Legend:
Assay in all cases: NCI-60 one-dose screen, 48 h (100 = growth as untreated, 0 = no growth, -100 = all killed)
Details in all cases: 10 µM unless noted
[1] = test system: DU-145 prostate
[2] = test system: K-562 leukemia
[3] = test system: MALME-3M melanoma
[4] = test system: MDA-MB-231 breast
[5] = test system: RXF 393 renal
[6] = test system: SF-268 CNS
[7] = test system: SF-295 CNS
[8] = test system: SF-539 CNS
[9] = test system: UACC-257 melanoma
[10] = test system: M14 melanoma

Structure (SMILES)	growth [1]	growth [2]	growth [3]	growth [4]	growth [5]	growth [6]	growth [7]	growth [8]	growth [9]	growth [10]
COC(=O)c1ccc2c(C(=Nc3ccc(N(C)C(=O)CN4CCN(C)CC4)cc3)c3ccccc3)c(O)[nH]c2c1	78.3%	3.75% (active)	54.2%	54.8%	15.1%	42.8%	84.1%	36.1%	23%	50.9%
C1=C\COCc2cc(ccc2OCCN2CCCC2)Nc2nccc(n2)-c2cccc(c2)COC/1	13.7%	1.93% (active)	-79.3% (active)	-1.88% (active)	-74.8% (active)	-0.949% (active)	-33.8% (active)	-83.7% (active)	-75.1% (active)	-59.4% (active)
C=CCCCOC1[C@H](OCc2ccccc2)C(OCc2ccccc2)C(OC)O[C@@H]1CNC(=O)c1cccc(I)c1 (stereo not given in full)	49.7%	52%	80.4%	58%	38.1%	31.3%	35%	31.8%	36.8%	47.1%
COc1cc2ncnc(Nc3cccc(Cl)c3F)c2cc1OC(=O)N1CCN(C)C[C@H]1C	65%	60.9%	106%	78.7%	67.9%	73.4%	83.7%	84.1%	68.8%	84.9%
O=C1C=CC2(NN=C(c3ccccc3)N2c2cccc(Cl)c2)c2cccc(O)c21 (stereo not given)	95.9%	23%	38.7%	68.6%	118%	72.4%	40.8%	33.9%	30.8%	53.2%
COc1c(OCCCN2CCOCC2)ccc2c3n(c(=NC(=O)c4cnc(N)nc4)nc12)CCN3	21.8%	21.8%	-21.2% (active)	17.1%	-40.7% (active)	24.6%	-15.4% (active)	-51.5% (active)	-13.8% (active)	10.4%
C[C@@H](Nc1cc(F)cc(F)c1)c1cc(C(=O)N(C)C)cc2c(=O)cc(N3CCOCC3)oc12	68.2%	87.6%	68.9%	82.4%	-16.4% (active)	56.8%	14.8%	24.1%	35.2%	69.2%
Cn1cnc(-c2cc3nccc(Oc4ccc(NC(=S)NC(=O)Cc5ccccc5)cc4F)c3s2)c1	104%	6.69% (active)	86.3%	81.2%	87.1%	84.3%	52.5%	58.7%	60.5%	96.5%
C=CC(=O)Nc1cc2c(Nc3ccc(F)c(Cl)c3)ncnc2cc1C#CC(C)(C)N1CCN(C)CC1	-98.9% (active)	-30.7% (active)	-85.3% (active)	-90.1% (active)	-98.6% (active)	-94.3% (active)	-97.4% (active)	-100% (active)	-86.2% (active)	-90% (active)
Cc1cc(Nc2cc(N3CCN(C)CC3)nc(Sc3ccc(NC(=O)C4CC4)cc3)n2)n[nH]1	55.7%	8.47% (active)	29.3%	37.1%	-18.7% (active)	48.6%	32.7%	9.92% (active)	18.1%	22.3%
O=C(NOCCO)c1ccc2cncn2c1Nc1ccc(I)cc1F	64.6%	38.2%	1.32% (active)	31.6%	-6.5% (active)	74.5%	91.9%	66.2%	-20.7% (active)	5.3% (active)
Clc1ccc(C(Cn2ccnc2)OCc2ccsc2Cl)c(Cl)c1 (stereo not given)	90.3%	16%	65.8%	70.9%	27.8%	67.5%	37.6%	72.5%	59.7%	41.4%
COC(=O)[C@@H](NC(=O)[C@@H](OC)[C@@H]1Cc2cc3cc(OC4CC(OC5CC(O)C(O)C(C)O5)C(O)C(C)O4)c(C)c(O)c3c(O)c2C(=O)[C@H]1OC1CC(OC2CC(OC3CC(C)(O)C(O)C(C)O3)C(O)C(C)O2)C(O)C(C)O1)C(C)C (stereo not given in full)	7.21% (active)	5.81% (active)	-12.3% (active)	10.9%	-68% (active)	6.33% (active)	-32.5% (active)	-22.4% (active)	3.21% (active)	5.18% (active)
CC[C@@H]1C(=O)N(C)c2cnc(Nc3ccc(C(=O)NC4CCN(C)CC4)cc3OC)nc2N1C1CCCC1	9.68% (active)	0.167% (active)	-15.9% (active)	17%	-3.01% (active)	15.5%	11%	-82.4% (active)	-9.29% (active)	-25.9% (active)
Cc1nc2ccc(-n3ncc(C(=O)c4cc5ccccc5[nH]4)c3N)cc2[nH]1	60.7%	17.4%	64.5%	53.9%	15.5%	50.5%	53.5%	-2.11% (active)	79.5%	61.1%
N#Cc1c(-c2ccc(Cl)cc2)csc1NC(=O)Nc1cccc(C(F)(F)F)c1	16.9%	9.25% (active)	14.8%	-0.969% (active)	59.5%	27.9%	3.47% (active)	37.9%	27.8%	20.4%
CO[C@H]1C[C@@H]2CC[C@@H](C)[C@@](O)(O2)C(=O)C(=O)N2CCCC[C@H]2C(=O)O[C@H]([C@H](C)C[C@@H]2CC[C@@H](OCCO)[C@H](OC)C2)CC(=O)[C@H](C)/C=C(\C)[C@@H](O)[C@H](OC)C(=O)[C@H](C)C[C@H](C)\C=C/C=C/C=C/1C	50.8%	42.9%	36.6%	63.1%	5.21% (active)	51.6%	26.3%	41.8%	61%	62.2%
O=C(Cc1ccc(/C=C/C(=O)c2ncc[nH]2)cc1)Nc1ccc(S(F)(F)(F)(F)F)cc1	78.5%	17.8%	88%	70.4%	94.7%	80%	80.8%	93.2%	103%	67.7%
CC/C=C\C[C@H]1C/C=C2/C(=O)C=C[C@@H]2C/C=C\CCCC(=O)O1	-10.9% (active)	1.56% (active)	-15.3% (active)	1.26% (active)	-57.1% (active)	-0.852% (active)	-19.8% (active)	5.18% (active)	-12.7% (active)	-17.4% (active)
COc1ccc(-c2cc3c(C)nc(N)nc3n(C3CCC(OCCO)CC3)c2=O)cn1 (stereo not given)	7.64% (active)	24%	-34% (active)	5.08% (active)	-50.9% (active)	4.36% (active)	-57.7% (active)	-62.4% (active)	-35.9% (active)	0.206% (active)
CC[C@H](CO)Nc1nc(NCc2ccccc2)c2ncn(C(C)C)c2n1	53.9%	58.5%	87.4%	75.6%	-22.3% (active)	70.9%	59.8%	57.2%	91.6%	71.8%
O=C(CNc1nc(-c2ccc(Cl)cc2)cs1)Nc1ccc(-c2nc3ccccc3s2)cc1	95%	96.4%	102%	84.7%	106%	90.8%	98.6%	97%	100%	88.2%

Structure (SMILES)	growth [1]	growth [2]	growth [3]	growth [4]	growth [5]	growth [6]	growth [7]	growth [8]	growth [9]	growth [10]
Cc1c(NC(=O)OC[C@@H]2COCCN2)cn2ncnc(Nc3ccc4c(cnn4Cc4cccc(F)c4)c3)c12	10.1%	11.5%	-27% (active)	1.06% (active)	-62.4% (active)	-2.37% (active)	14.6%	-52.4% (active)	-31.3% (active)	-29.3% (active)
Cc1c(CN2CCN(C(=O)[C@H](C)O)CC2)sc2c(N3CCOCC3)nc(-c3cnc(N)nc3)nc12	8.38% (active)	17.6%	-52.3% (active)	7.09% (active)	-40.1% (active)	12.1%	-45% (active)	-47.5% (active)	-34.3% (active)	-21.4% (active)
CN(C)C/C=C/C(=O)Nc1cc2c(Nc3ccc(F)c(Cl)c3)ncnc2cc1O[C@H]1CCOC1	-7.97% (active)	0.783% (active)	-75.1% (active)	-13.7% (active)	-22% (active)	6.2% (active)	29.8%	-84.6% (active)	-70.7% (active)	-82.8% (active)
N#Cc1ccc(-n2nnc3ccccc32)cc1C#N	93.5%	93%	96.6%	111%	100%	105%	91.5%	101%	89.4%	106%
CCS(=O)(=O)N1CCN(c2ccc(Nc3ncc(C(N)=O)c(NC4CC4)n3)cc2)CC1	88.5%	56.4%	76.7%	69.6%	25.8%	75.5%	61.9%	53.5%	101%	59.5%
COC(=O)N[C@@H](C)CNc1nccc(-c2cn(C(C)C)nc2-c2cc(Cl)cc(NS(C)(=O)=O)c2F)n1	79.6%	69.4%	1.63% (active)	61%	42.7%	82.2%	103%	91.2%	-25.8% (active)	3.81% (active)
CC/C(=C(/c1ccc(Cl)cc1)c1ccc(OCCN2CCCCC2)cc1)c1ccc(Cl)cc1	89.8%	26.2%	82.9%	94.3%	96.6%	88%	60.6%	87.8%	78.3%	76.6%
C/C(=N\NC(=O)Cn1c(-c2ccc(S(C)(=O)=O)cc2)nc2ccccc21)c1ccc(Cl)cc1	112%	80.7%	102%	90.2%	92.2%	91.3%	90%	106%	88.8%	94%
Cn1cc(-c2cnn3c(N)c(Br)c([C@@H]4CCCNC4)nc23)cn1	37.1%	17.9%	50.4%	35.3%	-2.46% (active)	60.1%	24.1%	22.6%	70.7%	33.4%
C/C(=C(/c1ccc(Cl)cc1)c1ccc(OCCN2CCCC2)cc1)c1ccccc1	86.4%	6.72% (active)	62.4%	61.3%	66.6%	87.9%	77.5%	58.8%	44.7%	28.3%
Cc1c(Cn2c(C)nc3c(C(=O)O)cc(N4CCOCC4)cc32)cccc1C(F)(F)F	108%	87.4%	91.8%	110%	27.3%	88.6%	75.1%	113%	79%	89%
CCN1CCN(Cc2ccc(NC(=O)Nc3nc(-c4cc(OC)c(OC)c(OC)c4)cs3)cc2C(F)(F)F)CC1	38.7%	-9.87% (active)	-49.8% (active)	-13.8% (active)	22.6%	34.8%	-38% (active)	-6.61% (active)	-13.1% (active)	-78.6% (active)
C[C@@]1(C(=O)Nc2ccc(F)nc2)CCCN1c1nc(Nc2cc(C3CC3)[nH]n2)c2cccn2n1	38.9%	27.3%	55.3%	20.7%	-45.9% (active)	15.5%	-13.2% (active)	16.3%	22.1%	21.6%
CCCCOc1nc2cc(Cl)ccc2cc1/C=C/c1cc(/C=C/c2cc3ccc(Cl)cc3nc2OCCCC)n(-c2ccccc2)n1	101%	91.7%	92.8%	82.3%	81.6%	74.9%	52.4%	91.9%	67%	99.3%
O=C(CNc1nnc(-c2ccc(Cl)cc2)o1)Nc1ccc(-c2nc3ccccc3s2)cc1	98.5%	85.6%	88.7%	98.8%	100%	77.3%	102%	97%	103%	102%
C[C@@H]1COCCN1c1cc(C2([S@](C)(=N)=O)CC2)nc(-c2ccnc3[nH]ccc23)n1	17.5%	10.8%	43.1%	48%	-28.4% (active)	43.5%	19%	1.29% (active)	52.8%	10.6%
Cn1c(=O)c(F)c(Nc2ccc(I)cc2F)c2c(=O)n(C[C@@H](O)CO)cnc21	52.1%	28.5%	0.26% (active)	19%	-3.91% (active)	59.5%	77.5%	52.3%	-21.4% (active)	6.75% (active)
CCCCCCCC12Cc3ccccc3C1=Nc1c(c3ccccc3n1C)C2=O (stereo not given)	120%	85.9%	95.2%	82.4%	104%	100%	97.4%	111%	82.3%	95.3%
Nc1cc(C(F)(F)F)c(-c2cc(N3CCOCC3)nc(N3CCOCC3)n2)cn1	3.11% (active)	0.801% (active)	-60.8% (active)	-1.72% (active)	-39.7% (active)	6.65% (active)	-46.8% (active)	-57% (active)	-49.5% (active)	-62.1% (active)
Cc1cccc(Cl)c1NC(=O)c1cnc(Nc2cc(N3CCOCC3)cc(S(C)(=O)=O)c2)s1	-41.1% (active)	6.1% (active)	42.2%	9.71% (active)	-34.8% (active)	25.4%	53.8%	2.23% (active)	43.2%	42.4%
O=C(COc1ccc(/C=C2\Cc3ccc(Cl)cc3C2=O)cc1)Nc1nccs1	118%	121%	126%	92.2%	98.2%	114%	113%	96.8%	98.5%	103%
